Test results: PubChem BioAssay (NCI)
This is part of a sample that, as a whole, favours compounds with a hit. Of some 83,000 tested, about 20% had one in any assay.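 Note: values are percent growth. 100 is the growth of untreated cells, values between 100 and 0 indicate rising inhibition; between -100 and 0 indicates cell death.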 Active and inactive are the calls of the source. How the source made its calls: active means growth percent below 10; inactive means the rest.

Legend:
Assay in all cases: NCI-60 one-dose screen, 48 h (100 = growth as untreated, 0 = no growth, -100 = all killed)
Details in all cases: 10 µM unless noted
SK-MEL-2 melanoma = test system: SK-MEL-2 melanoma
SN12C renal = test system: SN12C renal
UO-31 renal = test system: UO-31 renal
TK-10 renal = test system: TK-10 renal
ACHN renal = test system: ACHN renal
CAKI-1 renal = test system: CAKI-1 renal
A498 renal = test system: A498 renal
CCRF-CEM leukemia = test system: CCRF-CEM leukemia
MOLT-4 leukemia = test system: MOLT-4 leukemia

Measured: growth

COC1=CC(c2ccc[nH]2)=N/C1=C\c1[nH]c(C)c(CCCn2cc(CCCCCCCCC[C@@H]3Cc4cc(O)ccc4C4CC[C@]5(C)[C@@H](O)CC[C@H]5C43)nn2)c1C (some centres not stated)
inactive: SK-MEL-2 melanoma 69.7% | SN12C renal 62.4% | UO-31 renal 49.8% | TK-10 renal 109% | ACHN renal 40.8% | CAKI-1 renal 71% | A498 renal 62.1% | CCRF-CEM leukemia 28.1% | MOLT-4 leukemia 67.1%

O=C1NC(Cc2c[nH]c3ccccc23)C(=O)N1Cc1ccc(Cl)cc1 (configuration not stated)
inactive: SK-MEL-2 melanoma 66.3% | SN12C renal 99.7% | UO-31 renal 76% | TK-10 renal 135% | ACHN renal 95% | CAKI-1 renal 86.9% | A498 renal 78.9% | CCRF-CEM leukemia 70.1% | MOLT-4 leukemia 85.4%

N#CC1=C(N)OC2=C(C(=O)CCC2)C1c1ccco1 (configuration not stated)
inactive: SK-MEL-2 melanoma 97.8% | SN12C renal 107% | UO-31 renal 79.3% | TK-10 renal 96.4% | ACHN renal 104% | CAKI-1 renal 93% | A498 renal 112% | CCRF-CEM leukemia 107% | MOLT-4 leukemia 97.9%

O=C(O)c1ccc(-n2c(=O)c3ccccc3c3ccccc3c2=O)cc1
inactive: SK-MEL-2 melanoma 93% | SN12C renal 107% | UO-31 renal 74.8% | TK-10 renal 97.9% | ACHN renal 103% | CAKI-1 renal 101% | A498 renal 118% | CCRF-CEM leukemia 104% | MOLT-4 leukemia 92.8%

CCC1CCc2nc3sc(C(=O)Nc4cccc(C)c4)c(N)c3cc2C1 (configuration not stated)
inactive: SK-MEL-2 melanoma 54.6% | SN12C renal 90.8% | UO-31 renal 83.6% | TK-10 renal 78.3% | ACHN renal 87% | CAKI-1 renal 78.1% | A498 renal 45.4% | CCRF-CEM leukemia 47.7% | MOLT-4 leukemia 52.6%

O=C(CC(O)c1ccncc1)c1ccccc1 (configuration not stated)
inactive: SK-MEL-2 melanoma 57.1% | UO-31 renal 49.7% | CAKI-1 renal 86.2% | A498 renal 62.4% | CCRF-CEM leukemia 99.9% | MOLT-4 leukemia 90.9%
active: SN12C renal -22.2% | TK-10 renal -30.8% | ACHN renal -28.5%

COc1cc(CNC(=O)CSc2nc3ccccc3c(=O)n2Cc2cc(OC)c(OC)c(OC)c2)cc(OC)c1OC
inactive: SK-MEL-2 melanoma 95.9% | SN12C renal 96.6% | UO-31 renal 72.5% | TK-10 renal 99.7% | ACHN renal 98.1% | CAKI-1 renal 98.5% | A498 renal 88.4% | CCRF-CEM leukemia 96.2% | MOLT-4 leukemia 92.7%

COc1cc(CCn2nnc3c(NCCCCO)ncnc32)cc(OC)c1
inactive: SK-MEL-2 melanoma 124% | SN12C renal 102% | UO-31 renal 86.4% | TK-10 renal 119% | ACHN renal 106% | CAKI-1 renal 92.7% | A498 renal 89% | CCRF-CEM leukemia 95% | MOLT-4 leukemia 112%

COC1=CC(c2ccc[nH]2)=N/C1=C\c1[nH]c(C)c(C(=O)CCC(=O)Oc2ccc3c(c2)CCC2C3CC[C@]3(C)[C@@H](O)CC[C@@H]23)c1C (some centres not stated)
active: SK-MEL-2 melanoma 1.42% | UO-31 renal -61.9% | ACHN renal -55.3% | CAKI-1 renal -39.3% | A498 renal -12.7% | CCRF-CEM leukemia 0.176% | MOLT-4 leukemia -9.7%
inactive: SN12C renal 17.3% | TK-10 renal 34.4%

CCCCCCC[C@@H](O)CC(=O)N[C@H](CCCCN)C(=O)N[C@H](Cc1c[nH]c2ccccc12)C(=O)NC(CCCCN)C(=O)N[C@H](CC(C)C)C(=O)N[C@H](Cc1ccccc1)C(=O)N[C@H](CCCCN)C(=O)N[C@H](CCCCN)C(=O)N[C@H](CC(C)C)C(=O)N1CCCC1C(=O)N[C@H](CCCCN)C(=O)N[C@H](Cc1ccccc1)C(=O)N[C@H](CC(C)C)C(=O)N[C@H](Cc1c[nH]cn1)C(=O)N[C@H](CC(C)C)C(=O)N[C@H](C)C(=O)N[C@H](CCCCN)C(=O)N[C@H](CCCCN)C(=O)N[C@H](Cc1ccccc1)C(=O)O (some centres not stated)
active: SK-MEL-2 melanoma -60.1% | SN12C renal -40.7% | UO-31 renal -54.5% | TK-10 renal -80.4% | ACHN renal -50.9% | CAKI-1 renal -70.3% | A498 renal -54.1% | CCRF-CEM leukemia -39.6% | MOLT-4 leukemia -25.9%

CC(=O)Nc1ccc(S(=O)(=O)N2C(=O)CCC2C(=O)Nc2ccccc2)cc1 (configuration not stated)
inactive: SK-MEL-2 melanoma 43.9% | SN12C renal 40.4% | UO-31 renal 14.1% | TK-10 renal 27.5% | ACHN renal 30.4% | CCRF-CEM leukemia 17.7% | MOLT-4 leukemia 28.8%
active: CAKI-1 renal 9.53% | A498 renal 2.01%

Oc1ccc(N=Cc2ccccc2)cc1
inactive: SK-MEL-2 melanoma 94% | SN12C renal 96.5% | UO-31 renal 77.5% | TK-10 renal 108% | ACHN renal 57.3% | CAKI-1 renal 105% | A498 renal 78.1%
active: CCRF-CEM leukemia 5.42% | MOLT-4 leukemia 3.61%

NC(=S)NN=C1CCCCC1
inactive: SK-MEL-2 melanoma 107% | SN12C renal 85.2% | UO-31 renal 79.8% | TK-10 renal 100% | ACHN renal 103% | CAKI-1 renal 103% | A498 renal 87% | CCRF-CEM leukemia 39.6% | MOLT-4 leukemia 68.8%

CC/C=C\C/C=C\C[C@H]1C/C=C2/C(=O)C=C[C@H]2C/C=C\CCC(=O)O1
active: SK-MEL-2 melanoma 7.15% | SN12C renal -10.2% | UO-31 renal -51.7% | TK-10 renal 2.67% | ACHN renal -63.5% | CCRF-CEM leukemia 3.86% | MOLT-4 leukemia -3.06%
inactive: CAKI-1 renal 34.1% | A498 renal 77.7%

O=C(CCCn1c(=O)c2sc3ccccc3c2n2nnc(-c3ccccc3)c12)NCCc1cnc[nH]1
inactive: CAKI-1 renal 14.9% | A498 renal 95.6% | CCRF-CEM leukemia 42.6% | MOLT-4 leukemia 73.3%
active: SK-MEL-2 melanoma -49.2% | SN12C renal -78% | UO-31 renal -79.3% | TK-10 renal -62.4% | ACHN renal -37.9%

CC1(C)OC2COC3(C(=O)O)OC(C)(C)OC3C2O1 (configuration not stated)
inactive: SK-MEL-2 melanoma 93.1% | SN12C renal 91.4% | UO-31 renal 92.3% | TK-10 renal 94.7% | ACHN renal 94.4% | CAKI-1 renal 103% | A498 renal 91.7% | CCRF-CEM leukemia 128% | MOLT-4 leukemia 104%

CC1=C(C#N)C(C)(C)C(C#N)=C(C)N1
inactive: SK-MEL-2 melanoma 109% | SN12C renal 99.5% | UO-31 renal 91.1% | TK-10 renal 103% | ACHN renal 101% | CAKI-1 renal 103% | A498 renal 88.6% | CCRF-CEM leukemia 98% | MOLT-4 leukemia 102%

CCN(CC)CCCC(C)N=c1cc(Nc2cc(=NC(C)CCCN(CC)CC)c3cc(OC)ccc3o2)oc2ccc(OC)cc12 (configuration not stated)
active: SK-MEL-2 melanoma -83.9% | SN12C renal -9.47% | UO-31 renal -88.8% | TK-10 renal -50.2% | ACHN renal -14.1% | CAKI-1 renal -39.7% | A498 renal -8.63% | CCRF-CEM leukemia -41.7% | MOLT-4 leukemia -55.8%

CSc1nc(-c2cc3ccccc3o2)cc(-c2ccc(Cl)cc2)c1C#N
active: UO-31 renal -18.2% | ACHN renal -63%
inactive: SK-MEL-2 melanoma 23.8% | SN12C renal 36.8% | TK-10 renal 54.7% | CAKI-1 renal 48% | A498 renal 81.9% | CCRF-CEM leukemia 86.8% | MOLT-4 leukemia 94.5%

Clc1nc2ccccc2nc1CI
inactive: SK-MEL-2 melanoma 64.3% | SN12C renal 54.3% | UO-31 renal 69.2% | TK-10 renal 166% | ACHN renal 92.1% | CAKI-1 renal 97.8% | A498 renal 120% | MOLT-4 leukemia 20.2%
active: CCRF-CEM leukemia -4.61%

CS(=O)(=O)N(c1cc(-c2ccc3ncnc(Nc4cccc(Cl)c4)c3c2)cnc1Cl)S(C)(=O)=O
active: SK-MEL-2 melanoma -20% | UO-31 renal 2.2% | TK-10 renal 2.1% | CAKI-1 renal 6.68% | A498 renal -28% | MOLT-4 leukemia -10.5%
inactive: SN12C renal 21.6% | ACHN renal 11.7% | CCRF-CEM leukemia 20.2%

Cn1c(-c2nonc2NC(=O)c2ccc(F)cc2)nc2ccccc21
inactive: SK-MEL-2 melanoma 112% | SN12C renal 102% | UO-31 renal 91.2% | TK-10 renal 124% | ACHN renal 112% | CAKI-1 renal 105% | A498 renal 85.6% | CCRF-CEM leukemia 105%
active: MOLT-4 leukemia -1.74%

O=C(Nc1ccccc1)OCC1OCOC(COC(=O)Nc2ccccc2)C1OC(=O)Nc1ccccc1 (configuration not stated)
inactive: SK-MEL-2 melanoma 109% | SN12C renal 77.3% | UO-31 renal 85.6% | TK-10 renal 83.3% | ACHN renal 48.4% | CAKI-1 renal 91.7% | A498 renal 69% | CCRF-CEM leukemia 29.5% | MOLT-4 leukemia 73.8%

COc1ccc(-n2c(C)cc(-c3ccccc3)c2C)cc1
inactive: SK-MEL-2 melanoma 40% | SN12C renal 50.5% | UO-31 renal 52.3% | TK-10 renal 57.3% | ACHN renal 62.5% | CAKI-1 renal 29.3% | A498 renal 35.2% | CCRF-CEM leukemia 29.4% | MOLT-4 leukemia 17.8%

CCN(CC)c1cc(/C=C/c2ccc(OC)c(OC)c2)nc2cc(F)c(F)cc12
inactive: SN12C renal 57% | UO-31 renal 75.3% | CAKI-1 renal 46.8% | CCRF-CEM leukemia 29.7% | MOLT-4 leukemia 49.2%
active: SK-MEL-2 melanoma -58.2% | TK-10 renal -28.6% | ACHN renal -50.9% | A498 renal -2.91%

CC(=O)Nc1nc(C(=O)N2N=C(C)/C(=C/c3ccccc3)C2=O)cs1
inactive: SK-MEL-2 melanoma 94.6% | SN12C renal 109% | UO-31 renal 80.9% | TK-10 renal 107% | ACHN renal 99.9% | CAKI-1 renal 98.9% | A498 renal 120% | CCRF-CEM leukemia 98.7% | MOLT-4 leukemia 95.8%

CCCCC(N)(C(=O)O)C1CCCC1 (configuration not stated)
inactive: SK-MEL-2 melanoma 117% | SN12C renal 96.1% | UO-31 renal 90.9% | TK-10 renal 104% | ACHN renal 96.9% | CAKI-1 renal 93% | A498 renal 82.4% | CCRF-CEM leukemia 97.9% | MOLT-4 leukemia 123%

CCC1CCc2nc3sc(C(=O)Nc4ccccc4C)c(N)c3cc2C1 (configuration not stated)
inactive: SK-MEL-2 melanoma 21.9% | SN12C renal 58% | UO-31 renal 37.6% | TK-10 renal 59.6% | ACHN renal 47.4% | CAKI-1 renal 29.4% | A498 renal 33.2% | CCRF-CEM leukemia 18.7% | MOLT-4 leukemia 39.7%
